From PubChem BioAssay AID2685 (National Center for Advancing Translational Sciences (NCATS), 2010)
About 2,100 (0.66%) of roughly 320,000 compounds were called active. Not shown: some 53% with an inconclusive outcome. Calls follow the shape of the dose curve; as a rule, active = well fitted inhibition curve with a large enough effect in the signal ratio, with a control signal flat (not every such curve was filed as active); inconclusive = small, poorly fitted or top-dose-only effect, or effect the other way, or a change in a side signal; inactive = flat fitted curve, though single readings scatter; the % refers to the signal ratio. What follows is part of a selection rich in actives, with near analogues and random picks from the rest.

assay: qHTS Assay for Lipid Storage Modulators in Drosophila S3 Cells; conditions: BODIPY lipid droplet fluorescence, 18-24 h, cells fed with added oleic acid; cell number change: measured here: cell count max response; series mostly up to 46.1 µM; lipid storage change, negative = inhibition: at the top concentration;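 as to cell number change: cells counted by Cell Tracker Red CMTPX staining in the red channel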; as to lipid storage change, negative = inhibition: % is scaled to controls: 0 for no effect and ±100 for the full control effect
How it was run: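 Drosophila S3 cells got compounds at several concentrations plus oleic acid (400 uM solution). Laser-scanning cytometry with 488 nm excitation read lipid droplets at 500-530 nm and cells at 575-640 nm. Percent activity was relative to 20 uM Triacsin C.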
Potency is read from the fitted curve at half-maximal effect.

| SMILES | lipid storage change, negative = inhibition | cell number change | outcome | Potency |
| --- | --- | --- | --- | --- |
| Cc1ccccc1NC(=O)CCC(=O)OCCCC(F)(F)C(F)(F)F | 20.7% (inactive) | 12.7% |  |  |
| CCN(C(=O)CN1CCN(c2ccccc2)CC1)c1c(N)n(Cc2ccccc2)c(=O)[nH]c1=O |  | -21.7% |  | 13 µM (active) |
| COCCn1c(SCC(=O)Nc2cc(C)cc(C)c2)nc2ccccc2c1=O |  | -20.8% |  | 2.06 µM (active) |
| Cc1noc(C)c1CSc1nnc(-c2ccccc2)o1 | 13.2% (inactive) | 4.76% |  |  |
| COc1ccc(C(C(=O)NC2CCCC2)N(C(=O)c2ccco2)c2ccc3c(c2)OCO3)cc1OC (stereo not given) | 17.5% (inactive) |  |  |  |
| COC(=O)c1sccc1S(=O)(=O)NC(C)c1cnn(-c2ccc(OC)cc2)c1C (stereo not given) | -6.72% (inactive) | 19.6% |  |  |
| O=C(N=C1N=C2C=CC=CN2Cc2ccccc21)c1ccc(S(=O)(=O)N2CCCC2)cc1 | 16.7% (inactive) | 13.8% |  |  |
| Cc1ccc(/C=C(\C#N)C(=O)NCc2ccco2)o1 | 4.22% (inactive) |  |  |  |
| O=c1[nH]c(/C=C/c2cccc3ccccc23)nc2ccccc12 | -10.1% (inactive) | 1.01% |  |  |
| O=Cc1ccc(N2N=C(c3ccccc3)CC2c2ccccc2)cc1 (stereo not given) | 2.28% (inactive) | -15.5% |  |  |
| COc1cccc(/C=C2/C(=O)NN(c3ccccc3)C2=O)c1 | 1.13% (inactive) | 0.215% |  |  |
| Cc1ccc(N(C(=O)Cc2cccs2)C(C(=O)NC2CCCCC2)c2ccccn2)cc1C (stereo not given) | -10.6% (inactive) | 4.06% |  |  |
| Cc1ccc(C)c(NS(=O)(=O)c2ccc(-c3ccc(=O)[nH]n3)o2)c1 | -0.445% (inactive) | -3.63% |  |  |
| CCN1CCN(Cc2ccc(NC(=O)c3ccc(C)c(NC(=O)c4ccc5n[nH]nc5c4)c3)cc2C(F)(F)F)CC1 |  |  | inactive |  |
| COc1ccc(S(=O)(=O)N2CCCC2)c2ccccc12 |  | 12.2% | inactive |  |
| O=[N+]([O-])c1cccc(S(=O)(=O)N/N=C\c2ccc3c(c2)OCO3)c1 | -28.7% (inactive) | -21.8% |  |  |
| CCCCNC(=O)C1CCN(S(=O)(=O)c2c(C)noc2/C=C\c2ccc(OC)cc2)CC1 | -15.3% [at 9.22 µM] (inactive) | 0.864% |  |  |
| COc1ccccc1Nc1nnc(SCC(=O)NC2CC2)s1 |  | -14.3% | inactive |  |
| CCOC(=O)N1CCN(C(=O)CCCn2c(=S)[nH]c3ccsc3c2=O)CC1 | -5.9% (inactive) | -21.6% |  |  |
| COc1ccc(/C=C/C(=O)N2CCN(c3ccccn3)CC2)c(OC)c1OC | -3.76% (inactive) | 5.19% |  |  |
| O=C(Nc1ccc(F)cc1)/C(=C1/CCCCCN1)[N+](=O)[O-] | -9.09% (inactive) | 18.2% |  |  |
| Cc1cc(C)n2nc(Sc3ncccc3[N+](=O)[O-])nc2n1 | -0.347% (inactive) | -8.83% |  |  |
| Cn1c(C(=O)NCC2CCCO2)cc2c(=O)[nH]c3ccccc3c21 (stereo not given) | -0.25% (inactive) | 4.34% |  |  |

| SMILES | lipid storage change, negative = inhibition | cell number change | outcome | Potency |
| --- | --- | --- | --- | --- |
| O=C(COC(=O)c1cc(Cl)ccc1Cl)NCCN1C(=O)CSC1=O | 9.78% (inactive) | -6.51% |  |  |
| CN(C)c1ccc(S(=O)(=O)NCC(=O)NCc2ccccc2)cc1[N+](=O)[O-] | 24.8% (inactive) | 21.7% |  |  |
| O=C(NCCNc1nccc(C(F)(F)F)n1)c1cccc(C(F)(F)F)c1 | 0.997% (inactive) | 8.97% |  |  |
| O=C(Nc1ccc2c(c1)OCCO2)c1ccc(Cl)c([N+](=O)[O-])c1 |  | -0.392% |  | 16.4 µM (active) |
| CCOC(=O)CNC(=O)c1sc(NC(=O)c2ccccc2)nc1C | 13.4% (inactive) | -2.79% |  |  |
| O=C(CN1CCCCC1)N1CCCc2ccccc21 |  | 7.83% | inactive |  |
| Cc1cc(C(=O)CCl)c(C)n1CCc1ccc(F)cc1 | -0.0782% (inactive) | -8.52% |  |  |
| O=C(NCCc1ccccc1)C1CCN(C(=O)Nc2ccccc2)CC1 | 16.6% (inactive) | -33.1% |  |  |
| COCC(=O)N1CCC(Oc2ccc(C(=O)NCc3cnc(C)cn3)cc2)CC1 | 0.0981% (inactive) | 0.0828% |  |  |
| CCC1(c2ccc(F)cc2)NC(=O)N(CC(=O)N2CCOCC2)C1=O (stereo not given) |  | -2.03% | inactive |  |
| Cc1nc(SCC(=O)NC(=O)NC2CCCCC2)nc(C)c1C | -12.8% (inactive) | -13.4% |  |  |
| Cn1c(=O)n(C)c2cc(CN3C(=O)OC(C)(C)C3(C)O)ccc21 (stereo not given) |  |  | inactive |  |
| CCCCN1C(=O)/C(=C/C=C2/CC(C)(C)CN2C)SC1=S |  | 0.528% |  | 9.2 µM (active) |
| CC(=O)c1c(COC(=O)c2ccc(Cl)cc2)nc2ccccc2[n+]1[O-] | 0.115% (inactive) | 15.2% |  |  |
| Cc1nc(C)c(C(=O)OCC(=O)NCc2ccccc2)s1 |  | 2.69% |  | 1.16 µM (active) |
| CCN=C1SC(CC(=O)NC(C)c2ccccc2)C(=O)N1CC (stereo not given) | -3.35% (inactive) | 8.53% |  |  |
| COc1ccc(NC(=O)[C@@H](NC(=O)c2ccccc2)C(C)C)cc1S(=O)(=O)N1CCCCC1 | -1.46% (inactive) | -2.25% |  |  |
| CCC(C)(CC(=O)Nc1nccs1)c1ccccc1 (stereo not given) | 9.71% (inactive) | 7.48% |  |  |
| COc1ccc(S(=O)(=O)N(C(=O)c2ccncc2)c2ccc(OC(=O)c3ccncc3)cc2)cc1 | 2.27% (inactive) | -3.33% |  |  |
| Cc1ccc(NC(=S)N/C(=N/S(=O)(=O)c2ccccc2)c2ccccc2)cc1 |  |  | inactive |  |
| O=C(NNC(=O)c1ccccc1O)c1ccc(NS(=O)(=O)c2ccc(F)c(F)c2)cc1 | 8.77% (inactive) | 6.77% |  |  |
| COc1cccc2cc(C(=O)OCc3ccccc3)c(=O)oc12 |  | -24.9% |  | 1.46 µM (active) |
